JMJD2E inh: inhibitors of human JMJD2E histone demethylase | 230,000 compounds, 1.6% hits | B2RXH2 | Potency, µM (highest dose often 57.1 µM), for the others: at the top dose activity change, negative = inhibition, usual class: inhibitors | JMJD2E catalytic domain, FDH-coupled NADH fluorescence (FDH is formaldehyde dehydrogenase) | AID 2147;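 note: 0% = wells with enzyme and -100% = buffer wells without enzyme; nearly all actives have a fitted effect of over 50% in size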
Tau fibril ThT: blocks human tau fibril formation measured by thioflavin T. recombinant tau K18 P301L, heparin-induced fibrillization, ThT fluorescence. Potency, µM (series often up to 57.4 µM), inactives show top-dose activity, negative = inhibition, hits mostly inhibitors. P10636. 270,000 compounds, 2.1% hits. AID 1460; active = well fitted curve in the direction sought with a large enough effect; inconclusive = small, poorly fitted or top-dose-only effect, or another doubt; inactive = no such curve, though single readings can be large; an effect the other way counts as inactive or inconclusive; note: nearly all actives have a fitted effect of over 55% in size
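Fibril formation assay: tau K18 P301L at 15 uM with trace Alexa 594 label, heparin inducer 20 uM, pH 7 sodium acetate buffer, 37 C for 6 hr; endpoint ThT signal.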
Tau fibril FP: tau fibrillization inhibition (FP) | P10636 | Potency, µM (top dose mostly 57.7 µM), for inactives: at the highest dose activity, negative = inhibition, actives largely listed as inhibitors | 280,000 compounds, 0.39% hits | AID 1468 | K18 P301L tau heparin fibrillization, Alexa594 FP, 6 h; active = well fitted curve in the direction sought with a large enough effect; inconclusive = small, poorly fitted or top-dose-only effect, or another doubt; inactive = no such curve, though single readings can be large; an effect the other way counts as inactive or inconclusive; note: nearly all actives have a fitted effect of over 55% in size
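Compound effects on tau fibrillization are measured by Alexa 594 fluorescence polarization (ex 555, em 632 nm). K18 P301L tau is used at 15 uM with 0.24 uM labeled tracer, and 20 uM heparin induces aggregation over 6 hr at 37 C.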
ALDH1A1 inh: blocks purified human ALDH1A1 activity; 220,000 compounds, 7.3% hits; Purified ALDH1A1, NADH fluorescence, propionaldehyde substrate; Potency, µM (series often up to 75.3 µM), for the others: at the highest dose activity, negative = inhibition, most hits filed as inhibitors; P00352;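 note: plate controls were no enzyme wells and a reference inhibitor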
Target sequence (P00352 whole entry, looked up): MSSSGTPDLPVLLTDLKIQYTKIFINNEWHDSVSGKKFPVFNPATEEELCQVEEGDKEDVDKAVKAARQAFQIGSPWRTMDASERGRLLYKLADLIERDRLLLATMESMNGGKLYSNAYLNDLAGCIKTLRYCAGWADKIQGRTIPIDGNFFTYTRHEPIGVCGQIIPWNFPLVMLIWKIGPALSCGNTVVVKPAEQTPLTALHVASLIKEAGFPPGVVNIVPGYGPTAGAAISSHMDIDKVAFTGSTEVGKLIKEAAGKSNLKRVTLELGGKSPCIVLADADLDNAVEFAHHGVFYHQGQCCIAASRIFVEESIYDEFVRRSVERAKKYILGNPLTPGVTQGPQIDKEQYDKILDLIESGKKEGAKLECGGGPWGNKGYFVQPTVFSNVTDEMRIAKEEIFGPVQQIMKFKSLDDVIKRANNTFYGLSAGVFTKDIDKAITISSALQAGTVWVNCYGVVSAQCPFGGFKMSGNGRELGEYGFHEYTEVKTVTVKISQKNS
Tau fluor cs: counter-screen for tau fibril formation inhibitors; tau K18 P301L Alexa594 fluorescence, heparin fibrillization; Potency, µM (series often up to 57.7 µM), inactives show top-dose activity change, negative = decrease; 280,000 compounds, 0.93% hits; AID 1463; active = well fitted curve in the direction sought with a large enough effect; inconclusive = small, poorly fitted or top-dose-only effect, or another doubt; inactive = no such curve, though single readings can be large; an effect the other way counts as inactive or inconclusive; note: nearly all actives have a fitted effect of over 55% in size
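Human tau K18 P301L (15 uM unlabeled, 0.24 uM Alexa 594-labeled) in 100 mM sodium acetate pH 7 with 20 uM heparin, 6 hr at 37 C. ThT 30 uM added, 1 hr ambient; Alexa 594 FP and total fluorescence read at 555/632 nm.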
HPGD block: HPGD (human) dehydrogenase inhibition; P15428; purified HPGD, NADH fluorescence kinetic, PGE2 substrate; Potency, µM, inactives show at the top dose activity change, negative = inhibition, usual class: inhibitors; 150,000 compounds, 4.3% hits
Target sequence (P15428 whole entry, looked up): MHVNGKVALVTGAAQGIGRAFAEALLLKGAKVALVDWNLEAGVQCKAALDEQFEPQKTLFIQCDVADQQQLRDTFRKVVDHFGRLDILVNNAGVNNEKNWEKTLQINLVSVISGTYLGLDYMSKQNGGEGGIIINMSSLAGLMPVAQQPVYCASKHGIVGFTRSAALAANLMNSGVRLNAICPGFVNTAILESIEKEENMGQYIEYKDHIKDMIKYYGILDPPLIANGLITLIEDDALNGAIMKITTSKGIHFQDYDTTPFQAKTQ
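20 nM HPGD preincubated 15 min at room temperature with compound in 50 mM Tris-HCl pH 8, 0.01% Tween 20. Started with 1 mM NAD+ and 30 uM prostaglandin E2; NADH fluorescence (360/450 nm) read 5 times over 30-s intervals, last minus first.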
* hit, by the source's call; ? = inconclusive; · = not tested or not shown; [ ] = remark or other dose. A selection: hits, their analogues and other compounds. The true share with any hit is near 9.9%. Unless noted, calls come from the whole dose curve; as a rule, active = well fitted inhibition curve with a large enough effect (not every such curve was filed as active); inconclusive = small, poorly fitted or top-dose-only effect, or another doubt; inactive = no such curve, though single readings can be large or run the other way. Unless noted, % is set by controls: 0 for no effect and ±100 for the full control effect; potency is the fitted concentration of half-maximal effect.

SMILES	JMJD2E inh	Tau fibril ThT	Tau fibril FP	ALDH1A1 inh	Tau fluor cs	HPGD block
COc1cccc([C@@H]2Oc3ccc(Br)cc3C(=O)[C@H]2OC(=O)N[C@H]2CCCc3ccccc32)c1	3.2%	-5.6%	-1.3%	?	-6.5%	-1.4%
Cc1cc(-c2n[nH]c(=S)n2/N=C/c2cccc(O)c2)n[nH]1	12.9%	3.9%	5.0%	1.3%	6.1%	·
COc1ccc(-c2nc3sc(CCNC(=O)C(=O)Nc4ccccc4C#N)c(C)n3n2)cc1	·	?	?	·	-19.9%	·
Cc1ccc(C(=O)Nc2sc3c(c2C(=O)NCc2ccco2)CCCC3)cc1	?	-10.0%	2.9%	?	-22.0%	?
CN(C)c1ccc(N=Nc2ccccc2C(=O)OCC(=O)N(C)C2CCCCC2)cc1	2.7%	7.94µM*	12.2%	-14.4%	?	-11.7%
Cc1ccc(-c2nnc(SCC(=O)Nc3cccc(C(=O)N4CCOCC4)c3)n2C)cc1	-0.3%	2.9%	6.3%	-4.8%	11.7%	-4.0%
Cc1cccc(CNC(=O)c2ccc(N3Cc4ccccc4Oc4ncccc43)s2)c1	·	-0.2%	4.7%	·	-24.7%	·
CN1CCc2nc(NC(=O)c3cccc(S(=O)(=O)N4CCc5ccccc54)c3)sc2C1	-5.3%	-16.8%	-3.1%	12.6µM*	-25.1%	-13.1%
Cc1ccc(S(=O)(=O)N2CCN(CC(=O)NC3CCCc4ccccc43)CC2)cc1C (stereo not given)	-2.8%	-14.0%	4.6%	0.447µM*	-6.2%	-10.4%
CCC1(CC)NC(=O)N(CC(=O)Nc2sc3c(c2C(N)=O)CCC3)C1=O	?	?	1.9%	22.4µM*	-7.4%	?
Cc1ccc(S(=O)(=O)N2CCC(N3CCN(Cc4ccccc4)C(=O)C3=O)CC2)cc1C	·	-2.4%	4.3%	·	-6.6%	·
COc1ccc(OC)c(NC(=O)CSc2ccccc2)c1	4.8%	2.3%	-2.0%	-7.4%	-8.2%	-2.5%
Cc1nn(-c2ccccc2)c2[nH]c(=O)c(CNc3ccc(N4CCOCC4)cc3)cc12	?	17.8µM*	?	?	?	-9.9%
CCN1CCN(c2cc(C)c3cc(NC(=O)c4cc(OC)cc(OC)c4)ccc3n2)CC1	-5.4%	?	9.9%	·	15.8µM*[quencher]	·
CCCC[n+]1ccc(-c2nc3ccc([N+](=O)[O-])cc3[nH]2)cc1	-4.2%	9.8%	-2.2%	-1.3%	7.1%	?
CC1(C)CC(=O)C2=C(C1)OC1=C(C(=O)CC(C)(C)C1)C2c1ccc(O)cc1O	?	?	10.6%	0.891µM*	1.9%	3.16µM*
S=c1[nH]nc(-c2ccco2)n1/N=C/c1ccccn1	-29.2%	-7.7%	-7.8%	-8.2%	-5.7%	·
Cc1n[nH]c(C)c1N=Nc1ccc(Br)cc1	7.5%	11.2µM*	-13.5%	0.3%	-29.8%	·
Cc1ccc(Cn2c(CN3CCOCC3)nc3c2c(=O)n(C)c(=O)n3C)cc1	5.6%	-2.1%	10.6%	10µM*	1.3%	-15.1%
Cc1[nH]c2ccccc2c1C(=O)COC(=O)c1c(-c2ccccc2Cl)noc1C	?	4.2%	?	?	?	-28.0%
CCc1ccc(Nc2nnc(SCC(=O)Nc3cccc(S(=O)(=O)NC4=NCCCCC4)c3)s2)cc1	-18.8%	-11.4%	5.2%	17.8µM*	?	?
COc1cccc(/C=C/c2nc(C#N)c(NCCc3ccc(OC)c(OC)c3)o2)c1	·	?	?	·	12.6µM*[quencher]	·
O=C(c1cc2ccccc2o1)c1nc2c(n1O)CCCCC2	-7.0%	?	4.6%	-0.7%	-2.8%	14.1µM*
COCCn1c(=O)c(CCc2ccccc2)nc2cnc(Oc3cccc(Cl)c3)nc21	·	·	·	14.1µM*	·	-9.2%
Cc1ccc(COn2c(-c3ccc(Cl)cc3Cl)nc3ncccc32)cc1	3.9%	-19.3%	7.4%	17.8µM*	-5.9%	6.6%
SMILES	JMJD2E inh	Tau fibril ThT	Tau fibril FP	ALDH1A1 inh	Tau fluor cs	HPGD block
O=C(Nc1ccc2c(c1)C(=O)N(CC1CCCO1)C2=O)c1ccc(Cl)c(Cl)c1 (stereo not given)	?	-4.8%	?	?	?	?
COc1ccc(CNc2oc(/C=C/c3cccc(OC)c3)nc2C#N)cc1	·	?	?	·	6.31µM*[quencher]	·
COc1ccc(N/C=C\C(=O)c2ccc3c(c2)OCO3)cc1OC	-15.8%	2.82µM*	0.6%	-11.7%	?	-18.5%
Cc1cc(OC(=O)c2ccccc2Br)cc(=O)n1C	5.1%	?	5.4%	6.0%	-15.9%	12.6µM*
Cc1ccc(CCNC(c2ccc(F)cc2)c2nnc(-c3ccccc3Cl)o2)cc1 (stereo not given)	·	-15.3%	0.7%	·	-12.0%	·
O=C(NC1CC(=O)N(c2ccc(F)cc2)C1)c1ccco1 (stereo not given)	·	-3.3%	-6.2%	·	-1.0%	·
CCCC(c1nnnn1C1CCCC1)N1CCN(C(=O)c2ccco2)CC1 (stereo not given)	-24.2%	-7.1%	?	?	5.2%	1.5%
CCC(CC)COC(=O)C(C#N)c1nc2ccccc2nc1N1CCOCC1 (stereo not given)	0.2%	?	1.3%	10µM*	-10.8%	-27.9%
Cc1ccc(NS(=O)(=O)c2ccc3c(c2)CCCN3C(=O)C2CCC2)c(C)c1	·	-2.9%	3.3%	·	-16.7%	·
COc1ccccc1CNC(=O)c1c[nH]c2ccc(S(=O)(=O)Nc3cc(C)cc(C)c3)cc2c1=O	·	4.1%	8.91µM*	·	?	·
Cc1ccc(C(=O)CCNc2ccc(F)c(Cl)c2)o1	0.4%	-7.9%	?	14.1µM*	-10.1%	-7.8%
CC(=O)N[C@@H]1CONC1=O	·	·	·	-1.0%[13.5 µM]	·	-2.0%
COc1ccc(NS(=O)(=O)c2ccc(N3CCCC3)c(NC(=S)Nc3cccc(S(=O)(=O)N(C)C)c3)c2)cc1	-3.7%	25.1µM*	?	3.16µM*	?	3.16µM*
COc1ccccc1OCC(=O)Nc1oc(-c2ccccc2)c(-c2ccccc2)c1C#N	?	-8.5%	3.4%	-8.9%	-29.4%	-18.1%
Cc1ccccc1CN1CCCN(CC(=O)Nc2ccc3c(c2)OCCO3)S1(=O)=O	·	-4.8%	7.1%	·	-13.9%	·
O=C(Nc1ccc(N2CCCC(O)C2)cc1)c1snc2c(=O)[nH]cnc12 (stereo not given)	-2.4%	3.55µM*	0.0%	8.6%	-28.9%	?
Cc1cc(C)c(OCC(=O)N(Cc2ccc(N(C)C)cc2)CC2CCCO2)c(C)c1 (stereo not given)	·	?	-0.9%	·	-16.2%	·
Cc1ccc(/C=C/C(=O)Nc2ccc(N(C)C)cc2)o1	0.1%	8.91µM*	2.8%	-12.2%	-26.0%	-10.3%
COc1ccc(-n2c(SCC#N)nnc2-c2ccc(NS(=O)(=O)c3ccc(C)cc3)cc2)cc1	-7.3%	-9.3%	0.3%	?	-22.4%	14.1µM*
Cn1cc(C(F)(F)F)nc1-c1ccc(OCC(O)CNCCOc2ccc(O)c(C(N)=O)c2)cc1 (stereo not given)	?	-11.3%	-2.5%	?	-13.5%	?
O=P(CO)(Cc1ccccc1)Cc1ccccc1	-2.7%	16.0%	-10.0%	7.5%	3.0%	15.8µM*

Bioassay records: PubChem, National Center for Advancing Translational Sciences (NCATS)
